Eleven compounds from PubChem BioAssay (Tox21) can be followed below.

Unmarked numbers belong to inactive results. Inconclusive results are not listed. The source made the active and inactive calls. Calls follow the shape of the dose curve; as a rule, active = well fitted curve in the direction sought with a large enough effect in the repeat runs; inconclusive = weak or mixed curves; inactive = no such curve, though single readings can be large; an effect the other way counts as inactive or inconclusive.

Test [1] can be described thus: A CellTox Green Cytotoxicity Assay to monitor cytotoxicity in HEK293 cells - 40 hour (AID 1224871). Also: nearly all actives have a fitted effect of over 45% in size. Also: potency is read from the fitted curve at half-maximal effect. The settings on record: CellTox Green fluorescence; series mostly up to 76.8 µM. Summed up:
(§1)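 HEK293 cells, 600/well, were preincubated 5 hours and then exposed to compounds at 37 C for up to 40 hours. A cell-impermeant cyanine dye staining dead-cell DNA was read by fluorescence at 0, 8, 16, 24, 32 and 40 h time points.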

A short description of test [2]: qHTS RealTime-Glo MT Cell Viability Assay in HEK293 cells - 16 hour (AID 1224872). Also: nearly all actives have a fitted effect of over 50% in size. Also: potency is read from the fitted curve at half-maximal effect. To be noted: RealTime-Glo luminescence; series mostly up to 76.8 µM. An outline of the steps: (§2)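 Assay medium contained NanoLuc luciferase plus cell-permeant prosubstrate, added with HEK293 cells at 600 cells/well. After 5 h at 37 C/5% CO2 compounds were added; plates stayed at 37 C for 40 h with serial luminescence reads.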
In general terms: In qHTS, concentration-response curves come from the screen itself.

The nature of test [3]: qHTS RealTime-Glo MT Cell Viability Assay in HepG2 cells - 8 hour (AID 1224873). Also: nearly all actives have a fitted effect of over 55% in size. Also: potency is read from the fitted curve at half-maximal effect. The settings on record: RealTime-Glo luminescence; series mostly up to 76.8 µM. Summed up:
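HepG2 cells mixed with RealTime-Glo MT reagents (NanoLuc plus cell-permeant prosubstrate) were seeded at 600 cells/well, incubated 5 h at 37 C/5% CO2, then pinned with compounds in DMSO; nonlytic luminescence tracked viability during 40 h treatment.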

Test [4] is described as follows: qHTS RealTime-Glo MT Cell Viability Assay in HEK293 cells - 40 hour (AID 1224874). Also: nearly all actives have a fitted effect of over 50% in size. Also: potency is read from the fitted curve at half-maximal effect. The settings on record: RealTime-Glo luminescence; max response: active compounds read low. An outline of the steps:
(§3)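 600 cells/well were plated with the nonlytic NanoLuc/prosubstrate reagent, pre-incubated 5 h, then given 23 nL of compound in DMSO. Incubation at 37 C for 40 h, with luminescence from viable-cell-reduced substrate read repeatedly from 0 h.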

Test [5] can be described thus: A CellTox Green Cytotoxicity Assay to monitor cytotoxicity in HEK293 cells - 24 hour (AID 1224875). Also: nearly all actives have a fitted effect of over 45% in size. Also: potency is read from the fitted curve at half-maximal effect. To be noted: CellTox Green fluorescence; series mostly up to 76.8 µM. Summed up: as §1
Test [6] can be described thus: A CellTox Green Cytotoxicity Assay to monitor cytotoxicity in HepG2 cells - 16 hour (AID 1224876). Also: nearly all actives have a fitted effect of over 45% in size. Also: potency is read from the fitted curve at half-maximal effect. The settings on record: CellTox Green fluorescence; series mostly up to 76.8 µM. Summed up: (§4)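 HepG2 cells, 600/well, preincubated 5 h with CellTox Green dye, then exposed to Tox21 compounds in DMSO at 37 C for up to 40 h. Dead-cell DNA fluorescence read at the indicated time point.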

A short description of test [7]: qHTS RealTime-Glo MT Cell Viability Assay in HepG2 cells - 32 hour (AID 1224877). Also: nearly all actives have a fitted effect of over 55% in size. Also: potency is read from the fitted curve at half-maximal effect. The settings on record: RealTime-Glo luminescence; series mostly up to 76.8 µM. Summed up:
(§5)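 qHTS, HepG2, 600 cells/well, RealTime-Glo (NanoLuc + prosubstrate) added with cells; 5 h preincubation; DMSO compound addition; 37 C; luminescence at 0/8/16/24/32/40 h.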

A short description of test [8]: A CellTox Green Cytotoxicity Assay to monitor cytotoxicity in HepG2 cells - 24 hour (AID 1224878). Also: nearly all actives have a fitted effect of over 45% in size. Also: potency is read from the fitted curve at half-maximal effect. The settings on record: CellTox Green fluorescence; series mostly up to 76.8 µM. Summed up: as §4
The nature of test [9]: A CellTox Green Cytotoxicity Assay to monitor cytotoxicity in HepG2 cells - 40 hour (AID 1224879). Also: nearly all actives have a fitted effect of over 40% in size. Also: potency is read from the fitted curve at half-maximal effect. To be noted: CellTox Green fluorescence; series mostly up to 76.8 µM. Summed up:
as §4

Test [10] can be described thus: qHTS RealTime-Glo MT Cell Viability Assay in HEK293 cells - 0 hour (AID 1224880). To be noted: RealTime-Glo luminescence; series mostly up to 76.8 µM. An outline of the steps:
as §3

The nature of test [11]: A CellTox Green Cytotoxicity Assay to monitor cytotoxicity in HEK293 cells - 32 hour (AID 1224881). Also: nearly all actives have a fitted effect of over 40% in size. Also: potency is read from the fitted curve at half-maximal effect. To be noted: CellTox Green fluorescence; series mostly up to 76.8 µM. Summed up:
as §1

Test [12] in a line: A CellTox Green Cytotoxicity Assay to monitor cytotoxicity in HepG2 cells - 0 hour (AID 1224882). Also: nearly all actives have a fitted effect of over 35% in size. To be noted: CellTox Green fluorescence; series mostly up to 76.8 µM. An outline of the steps: as §4
Test [13] can be described thus: A CellTox Green Cytotoxicity Assay to monitor cytotoxicity in HepG2 cells - 32 hour (AID 1224883). Also: nearly all actives have a fitted effect of over 50% in size. Also: potency is read from the fitted curve at half-maximal effect. The settings on record: CellTox Green fluorescence; series mostly up to 76.8 µM. Summed up:
as §4

A short description of test [14]: A CellTox Green Cytotoxicity Assay to monitor cytotoxicity in HEK293 cells - 8 hour (AID 1224884). Also: nearly all actives have a fitted effect of over 35% in size. To be noted: CellTox Green fluorescence; series mostly up to 76.8 µM. Summed up:
as §1

Test [15] can be described thus: qHTS RealTime-Glo MT Cell Viability Assay in HepG2 cells - 16 hour (AID 1224885). Also: nearly all actives have a fitted effect of over 50% in size. Also: potency is read from the fitted curve at half-maximal effect. To be noted: RealTime-Glo luminescence; series mostly up to 76.8 µM. An outline of the steps:
as §5

Test [16] is described as follows: qHTS RealTime-Glo MT Cell Viability Assay in HEK293 cells - 24 hour (AID 1224886). Also: nearly all actives have a fitted effect of over 50% in size. Also: potency is read from the fitted curve at half-maximal effect. The settings on record: RealTime-Glo luminescence; series mostly up to 76.8 µM. An outline of the steps: as §2
Test [17] in a line: qHTS RealTime-Glo MT Cell Viability Assay in HEK293 cells - 8 hour (AID 1224887). Also: nearly all actives have a fitted effect of over 50% in size. Also: potency is read from the fitted curve at half-maximal effect. The settings on record: RealTime-Glo luminescence; series mostly up to 76.8 µM. Summed up:
as §3

A short description of test [18]: A CellTox Green Cytotoxicity Assay to monitor cytotoxicity in HEK293 cells - 16 hour (AID 1224888). Also: nearly all actives have a fitted effect of over 35% in size. Also: potency is read from the fitted curve at half-maximal effect. To be noted: CellTox Green fluorescence; series mostly up to 76.8 µM. Summed up:
as §1

Test [19] in a line: qHTS RealTime-Glo MT Cell Viability Assay in HepG2 cells - 0 hour (AID 1224889). Also: nearly all actives have a fitted effect of over 50% in size. The settings on record: RealTime-Glo luminescence; series mostly up to 76.8 µM. An outline of the steps:
as §5

Test [20] can be described thus: A CellTox Green Cytotoxicity Assay to monitor cytotoxicity in HepG2 cells - 8 hour (AID 1224890). Also: nearly all actives have a fitted effect of over 45% in size. Also: potency is read from the fitted curve at half-maximal effect. The settings on record: CellTox Green fluorescence; series mostly up to 76.8 µM. Summed up: as §4
% is scaled to controls: 0 for no effect and ±100 for the full control effect.

As for `CN(C)c1ccc(SC#N)cc1`, the Potency result in [1], in test [2], in [3], in [5], in test [6] and in test [7] was “inactive” each time. For the same compound, the Potency result in test [8], in test [9], in [10], in test [11], in test [12] and in test [13] was “inactive” each time. The Potency entry in test [14], in test [15], in test [16], in test [17], in test [18] and in [19] was “inactive” in each case. Also, the Potency result in [20] was “inactive”. Moreover, the max response in test [4] is 0.13%.

Take `CSc1ccc(C(=O)c2[nH]c(=O)[nH]c2C)cc1`: the Potency result in test [1], in test [2], in test [3], in [5], in test [6] and in [7] was “inactive” each time. Also, the Potency entry in test [8], in [9], in test [10], in [11], in test [13] and in test [14] was “inactive” throughout. The Potency entry in test [15], in test [16], in test [17], in test [19] and in [20] was “inactive” in each case. Further, in test [4], the max response is 2.74%.

In the case of `CN(C)C(=O)C1(N2CCCCC2)CCN(CC[C@@]2(c3ccc(Cl)c(Cl)c3)CN(C(=O)c3ccccc3)CCO2)CC1`, the Potency in test [1] was 28.9 µM (active); in test [2], 12.9 µM (active); in test [3], 45.8 µM (active); in [4], 11.5 µM (active); in [5], 40.8 µM (active); in [6], 40.8 µM (active). The Potency in test [7] is 18.2 µM (active); in test [8], 20.4 µM (active); in test [9] it was 20.4 µM (active); in [11], 32.4 µM (active); in [13] it was 18.2 µM (active); in [15] it was 36.3 µM (active). Further, the Potency was 11.5 µM (active) in [16], 16.2 µM (active) in [17], 45.8 µM (active) in test [18] and 45.8 µM (active) in [20]. Besides, the Potency result in test [10], in test [12] and in [19] was “inactive” each time.

In the case of `CC(=O)OCC(C)OC(C)=O` (configuration not stated), the Potency result in test [1], in [2], in test [3], in test [5], in test [6] and in [7] was “inactive” throughout. For the same compound, the Potency result in [8], in test [9], in [10], in test [11], in test [12] and in test [13] was “inactive” throughout. Moreover, the Potency entry in test [15], in [16], in [17], in test [18] and in test [20] was “inactive” in each case. Further, the max response in test [4] is -0.171%.

With `COC(=O)C1=C(C)NC(C)=C(C(=O)OCCc2ccc(N3CCN(C(c4ccccc4)c4ccccc4)CC3)cc2)C1c1cccc([N+](=O)[O-])c1` (configuration not stated), the Potency entry in [1], in [2], in test [3], in test [5], in [6] and in test [7] was “inactive” throughout. Besides, the Potency entry in test [8], in test [9], in test [10], in [11], in [12] and in [13] was “inactive” in each case. Besides, the Potency entry in test [15], in [16], in [17], in test [18], in test [19] and in test [20] was “inactive” in each case. In addition, the max response in test [4] was 0.767%.

Consider `Cc1onc(-c2c(Cl)cccc2Cl)c1C(=O)N[C@@H]1C(=O)N2[C@@H]1SC(C)(C)[C@@H]2C(=O)O`, for which the Potency result in [1], in [2], in [3], in test [5], in test [6] and in [7] was “inactive” in each case. The Potency result in [8], in [9], in [10], in test [11], in [13] and in [14] was “inactive” in each case. Besides, the Potency entry in test [15], in [16], in [17], in test [18], in test [19] and in [20] was “inactive” each time. For the same compound, the max response in [4] was 9.42%.

Regarding `Clc1ccc2n[nH]nc2c1`, the Potency entry in test [1], in test [2], in test [3], in [5], in [6] and in [7] was “inactive” in each case. For the same compound, the Potency result in test [8], in test [9], in [10], in test [11], in test [12] and in test [13] was “inactive” each time. Further, the Potency entry in [14], in test [15], in [16], in test [17], in test [18] and in test [19] was “inactive” in each case. For the same compound, in test [20], the Potency entry is “inactive”. Also, the max response in test [4] was 4.16%.

For the compound `CCCC/C=C/CCCCO`, the Potency entry in test [1], in test [2], in test [3], in test [5], in [6] and in test [7] was “inactive” throughout. Moreover, the Potency entry in test [8], in test [9], in test [10], in test [11], in test [12] and in [14] was “inactive” throughout. The Potency result in [15], in [16], in [17] and in test [20] was “inactive” throughout. In addition, the max response in [4] was 5.87%.

`COc1cc(/C=C/C(=O)O[C@H]2CC[C@]34C[C@]35CC[C@]3(C)[C@@H]([C@H](C)CCC=C(C)C)CC[C@@]3(C)[C@@H]5CC[C@H]4C2(C)C)ccc1O`: the Potency result in [1], in test [2], in test [3], in [5], in test [6] and in [7] was “inactive” each time. For the same compound, the Potency entry in test [8], in [9], in [10], in test [12], in [13] and in [14] was “inactive” each time. Besides, the Potency entry in test [15], in test [16], in test [17], in test [18], in test [19] and in test [20] was “inactive” each time. Further, in [4], the max response was 1.32%.

`Clc1ccc2nsnc2c1NC1=NCCN1`: the Potency entry in test [1], in [2], in test [3], in test [5], in test [6] and in [7] was “inactive” throughout. Also, the Potency entry in test [8], in test [9], in [10], in test [11], in [12] and in [13] was “inactive” in each case. The Potency entry in test [14], in test [15], in test [16], in test [17], in [18] and in [19] was “inactive” each time. Moreover, the Potency entry in [20] was “inactive”. The max response in [4] was 0.404%.

Take `NC(=O)CC[C@@H]1NC(=O)[C@H](Cc2ccccc2)NC(=O)[C@H](Cc2ccc(O)cc2)NC(=O)CCSSC[C@@H](C(=O)N2CCC[C@H]2C(=O)N[C@@H](CCCN=C(N)N)C(=O)NCC(N)=O)NC(=O)[C@H](CC(N)=O)NC1=O`: the Potency result in [1], in test [2], in test [3], in [5], in test [6] and in test [7] was “inactive” throughout. In addition, the Potency result in test [8], in [9], in [10], in test [11], in [12] and in test [13] was “inactive” each time. Besides, the Potency entry in test [15], in test [16], in test [17], in test [19] and in test [20] was “inactive” in each case. For the same compound, the max response in [4] is 0.946%.
